According to PubChem BioAssay (Tox21):
Where “and” joins values, the source holds several entries; their conditions need not be identical. Identical values can stand only once. Records with an inconclusive call do not appear. Where a call stands in place of a potency, no number is given. The source holds several records for some structures; these can differ, active in one and inactive in another. Calls of active or inactive are those of the source. Calls follow the shape of the dose curve; as a rule, active = well fitted inhibition curve with a large enough effect in the repeat runs; inconclusive = weak or mixed curves; inactive = no such curve, though single readings can be large or run the other way.

What follows are compounds tested against Cytochrome P450 3A4 (Homo sapiens) (UniProt P08684) (assay: Cytochrome P450 Family 3 Subfamily A Member 4 (CYP3A4) small molecule antagonists: luciferase reporter qHTS assay (AID 1671201; also: nearly all actives have a fitted effect of over 50% in size)). Details: P450-Glo CYP3A4 enzyme, luciferin luminescence, 1 h; series mostly up to 115 µM.
Cytochrome P450 3A4 (Homo sapiens), sequence (P08684 whole entry, looked up): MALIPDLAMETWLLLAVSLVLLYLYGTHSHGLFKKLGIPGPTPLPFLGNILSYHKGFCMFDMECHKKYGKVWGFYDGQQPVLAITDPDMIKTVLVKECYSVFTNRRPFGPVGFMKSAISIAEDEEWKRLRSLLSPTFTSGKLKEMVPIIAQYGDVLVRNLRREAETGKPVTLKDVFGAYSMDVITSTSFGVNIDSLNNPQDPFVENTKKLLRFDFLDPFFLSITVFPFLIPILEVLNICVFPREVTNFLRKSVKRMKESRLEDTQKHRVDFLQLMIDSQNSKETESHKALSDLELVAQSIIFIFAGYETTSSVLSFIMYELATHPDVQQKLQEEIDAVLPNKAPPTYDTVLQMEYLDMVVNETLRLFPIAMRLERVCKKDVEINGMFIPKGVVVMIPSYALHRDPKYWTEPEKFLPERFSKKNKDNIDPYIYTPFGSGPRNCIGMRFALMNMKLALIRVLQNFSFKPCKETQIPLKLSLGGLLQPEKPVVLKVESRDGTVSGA
From the text: National Center for Advancing Translational Sciences [NCATS]
U.S. Environmental Protection Agency [EPA]
National Institutes of Environmental Health Sciences [NIEHS]
National Toxicology Program [NTP]
U.S. Food and Drug Administration [FDA]
Cytochrome P450 (CYP) enzymes are membrane-bound hemeproteins that play a key role in metabolism of drugs and xenobiotics. Evaluation of the effect of chemicals on CYP isozymes is useful to minimize the adverse drug reactions and toxicities in drug development process. Tox21 chemicals were tested for their effect on CYP enzyme activities by using P450-Glo (TM) screening systems (Promega Corporation, Madison, WI). These systems provide a luminescent method containing proluciferin substrates and are converted to luciferin products by CYP isozymes. The luciferin products formed are detected with a luciferin detection reagent, and the amount of light produced is proportional to CYP activity. P450-Glo (TM) CYP3A4 screening system (Catalog. No. V9910) was used to detect the compounds that interfere in CYP3A4 activity. The positive control compound used for CYP3A4 assay is ketoconazole (Sigma-Aldrich, St. Louis, MO).
Tox21 Assay Protocol Summary:
Two ul of enzyme-substrate mix was dispensed into medium binding white/solid 1536-well plates (Greiner Bio-One North America Inc., Monroe, NC) using a BioRaptr Flying Reagent Dispenser (FRD, Beckman Coulter, Brea, CA). Compounds dissolved in DMSO and positive control (ketoconazole) were transferred to the assay plates at 23 nl using a Pintool station (Wako, San Diego, CA). The assay plates were incubated at room temperature for 10 min. Then 2 ul of NADPH regeneration solution was added to each well of the assay plates using an FRD and incubated at room temperature for 1 h. The reaction was stopped by adding 4 ul of detection reagent using an FRD and after 20 min incubation at room temperature the luminescence signal was measured using a ViewLux plate reader (Perkin Elmer, Shelton, CT). Data were expressed as relative luminescence units.
Potency is read from the fitted curve at half-maximal effect.

SMILES | Potency
Cc1cccc(C)c1NC(=O)CN1CCCC1=O | inactive
FC(F)(F)c1ccc(Cl)cc1 | inactive
O=C/C=C/c1ccccc1 | inactive
Cc1ccc(O)c(C)c1 | inactive
Cl/C=C/Cl | inactive
CCOC(=O)CC(SP(=O)(OC)OC)C(=O)OCC (stereo not given) | inactive
CC(=O)C1CCOC1=O (stereo not given) | inactive
CNC(=O)Oc1cccc2ccccc12 | inactive
Oc1c(Br)cc(Br)cc1Br | inactive
CCSC(=O)N1CCCCCC1 | 30.8 µM (active) and inactive
Nc1ncc([N+](=O)[O-])s1 | inactive
Cc1cccc(C)c1N | inactive
CC[N+](=O)[O-] | inactive
Nc1cccc(Cl)c1 | inactive
O=[N+]([O-])c1ccc(Cl)cc1 | inactive
CC(=O)/C=C/c1ccccc1 | inactive
CNC(=O)O/N=C/C(C)(C)S(C)=O (stereo not given) | inactive
C[C@]12CC[C@H](O)CC1=CC[C@@H]1[C@@H]2CC[C@]2(C)C(=O)CC[C@@H]12 | inactive
Cc1ccccc1N | inactive and 28.8 µM (active) and 28.3 µM (active)
CC(C)(C)C(=O)CCl | inactive

SMILES | Potency
N#Cc1ccccn1 | inactive
N#Cc1cccc(C#N)c1 | inactive
Clc1cnc(Oc2ccc(Oc3ncc(Cl)cc3Cl)cc2)c(Cl)c1 | inactive
CSc1nnc(C(C)(C)C)c(=O)n1N | inactive
COC(C)(C)CCCC(C)C/C=C/C(C)=C/C(=O)OC(C)C (stereo not given) | inactive
OC[C@@H](O)[C@H]1O[C@@H]2O[C@H](C(Cl)(Cl)Cl)O[C@@H]2[C@H]1O | inactive
CCCOC(=O)c1ccccc1C(=O)OCCC | inactive
CNC(=O)O/N=C/C(C)(C)SC | inactive
CN(C)C(=O)Cl | inactive
O=C(O)Cc1ccccc1 | inactive
O=C(O)COc1ccccc1 | inactive
Nc1ccc([As](=O)(O)O)cc1 | 34.6 µM (active) and inactive
COS(=O)(=O)OC | inactive
Cc1cccc(N)c1C | 36.9 µM (active)
CNC(=O)O/N=C/C(C)(C)S(C)(=O)=O | inactive
CN(C)C(=O)Nc1cccc(C(F)(F)F)c1 | inactive
CN1C(=O)CCS(=O)(=O)C1c1ccc(Cl)cc1 (stereo not given) | inactive
CC12CC1(C)C(=O)N(c1cc(Cl)cc(Cl)c1)C2=O (stereo not given) | inactive
O=[N+]([O-])c1ccc(Cl)c(Cl)c1 | inactive
Nc1nc(N)nc(NC2CC2)n1 | inactive
